The list is not random: actives were taken first. Their share in the collection is about 28%.
CYP2C19 inhib: human CYP2C19 inhibition. P33261. CYP2C19 Supersomes, luciferin-H EGE luminescence, 30 min. inhibition, % at 5 µM. hit rate 21% among 96,000. AID 778;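 active = CYP2C19 inhibition above a set limit at 5 µM in the primary screen, cut at about 50% in these data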;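 also: plate controls were negative control wells for no effect and 2.5 mM tranylcypromine positive control for full effect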
Target sequence (P33261 whole entry, looked up): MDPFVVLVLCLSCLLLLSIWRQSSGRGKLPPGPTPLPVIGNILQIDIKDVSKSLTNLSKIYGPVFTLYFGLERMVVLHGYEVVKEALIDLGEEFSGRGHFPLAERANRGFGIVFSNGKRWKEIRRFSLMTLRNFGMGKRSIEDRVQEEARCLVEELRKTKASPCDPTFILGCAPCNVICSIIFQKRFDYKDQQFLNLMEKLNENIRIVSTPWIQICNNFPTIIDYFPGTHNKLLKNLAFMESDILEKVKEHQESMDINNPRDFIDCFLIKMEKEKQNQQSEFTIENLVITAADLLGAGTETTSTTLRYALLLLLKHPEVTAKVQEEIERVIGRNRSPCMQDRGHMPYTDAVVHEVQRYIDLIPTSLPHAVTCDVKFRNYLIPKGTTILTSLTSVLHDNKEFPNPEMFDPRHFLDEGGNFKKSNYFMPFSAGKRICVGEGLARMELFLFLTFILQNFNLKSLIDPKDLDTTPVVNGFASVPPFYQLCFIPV
CYP2C9 inh: human CYP2C9 inhibition | AID 777 | CYP2C9 Supersomes, luciferin-H conversion, luminescence | P11712 | hit rate 20% among 96,000 | inhibition, % at 5 µM;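 active = blocking of liver enzyme CYP2C9 beyond about 50% at 5 µM, limit read from the data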
CYP2C19 act: activators of human cytochrome P450 2C19 | recombinant CYP2C19, luciferin-H EGE luminescence; stronger effect = higher value; 0 = fully inhibited enzyme, 1 = untreated enzyme | AID 1025 | 96,000 tested, under 10 active | activation factor at 5 µM | P33261;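 active = activation factor of at least 2 at 5 µM in the primary screen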;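 also: 0 = wells with 2.5 mM tranylcypromine and 1 = vehicle-only wells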
PLK1 kinase inh: blocks human PLK1 kinase activity; P53350; inhibition, % at 10 µM; hit rate 0.53% among 97,000; recombinant PLK1 kinase, TR-FRET peptide phosphorylation;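 active = inhibition of 50% or more in the single-concentration screen; inactive = inhibition below 50%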;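 also: 0% = DMSO max control and 100% = H-89 dihydrochloride min control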
PLK1 PBD inh: Plk1 (human) PBD binding inhibition. P53350. Plk1 PBD phosphopeptide binding, fluorescence polarization. hit rate 0.13% among 97,000. inhibition, %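 (tested at about 20 µM)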. AID 693; in the data active = inhibition above about 34%, passing the limit was not always enough
CYP2C9 act: increases human cytochrome P450 2C9 activity; P11712; recombinant CYP2C9, luciferin-H conversion, luminescence; stronger effect = higher value; factor 1 = untreated enzyme, 0 = blocked; activation factor at 5 µM; hit rate 1.4% among 96,000;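 active = activation factor of 2 or more for CYP2C9 at a 5 µM dose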;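 also: 0 = sulfaphenazole-blocked wells and 1 = vehicle-only wells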
Numbers without * were called inactive; / = no result shown.

SMILES	CYP2C19 inhib	CYP2C9 inh	CYP2C19 act	PLK1 kinase inh	PLK1 PBD inh	CYP2C9 act
CCCC(=O)Nc1ccc(C(=O)NNC(=S)NC(=O)c2cccs2)cc1	7	28	0.9	-11	-11	0.7
CCCC/C(C)=N/NC(=O)Nc1ccccc1	22	2	0.8	-11	-8	1
CCOC(=O)C1=C(C)N=C2c3ccccc3C(=O)C2C1c1ccc(C)cc1 (stereo not given)	24	69*	0.8	-7	24	0.3
COC(=O)Cn1nc(-c2ccccc2)c2ccccc21	/	/	/	32	36	/
Cc1noc(NS(=O)(=O)c2ccc(NC(=O)CSc3nc4ccccc4s3)cc2)c1C	-20	-14	1.2	-6	-5	1.1
COc1ccc(OC)c(C(O)c2nc3ccccc3n2C(C)C)c1 (stereo not given)	74*	37	0.3	-15	12	0.6
CCCCOc1ccc(C(=O)NCCCC(=O)N2CCCCC2)cc1	11	15	0.9	-2	-5	0.9
Cc1cc(NS(=O)(=O)c2ccc(-c3ccccc3)cc2)no1	13	88*	0.9	-3	-4	0.1
O=C1C2C(c3ccccc3)C=CC(c3ccccc3)C2C(=O)N1CCCO (stereo not given)	82*	82*	0.2	-13	4	0.2
Cc1ccc(S(=O)(=O)N2CCN(C)CC2)c(C)c1N(C)S(=O)(=O)c1ccc(Cl)cc1	67*	47	0.3	-4	-12	0.5
Cc1onc(-c2ccccc2Cl)c1C(=O)N1C=CC(C(F)(F)F)=NCC1	38	21	0.6	-2	-13	0.8
CCOC(=O)N1CCC(c2cc(=O)n3[nH]c(-c4ccccc4)cc3n2)CC1	-8	66*	1.1	/	/	0.3
Cc1ccc(-c2nc(N/N=C/c3ccccc3[N+](=O)[O-])c3ccccc3n2)cc1	-10	1	1.1	-4	1	1
OC(CN1CCN(c2ccccc2)CC1)Cn1c2ccccc2c2ccccc21 (stereo not given)	28	41	0.7	-7	-20	0.6
O=S(=O)(c1ccccc1)N1CCN(c2ncccn2)CC1	46	62*	0.5	-34	-37	0.4
CN(C)c1ccc(C(=O)OCc2ccccc2)cc1	50	3	0.5	-8	-5	1
CCOc1cccc(-c2nnc3sc(-c4cc(OC)c(OC)c(OC)c4)nn23)c1	36	63*	0.6	/	/	0.4
C=CCOC(=O)C1=C(C)NC(SCC(=O)N(CC)CC)=C(C#N)C1c1ccco1 (stereo not given)	69*	80*	0.3	-7	4	0.2
CCn1c(COc2cccc(OC)c2)nnc1SCC(=O)Nc1cccc(OC)c1	82*	64*	0.2	-4	20	0.4
O=C(NNC(=O)c1cc(O)c(O)c(O)c1)NC1CCCCC1	12	-8	0.9	-4	22	1.1
CCOC(=O)c1c(C)c(C(=O)N2CCN(c3cccc(Cl)c3)CC2)c(C)n1C	67*	74*	0.3	-3	23	0.3
O=C(CC(c1ccccc1)c1ccccc1O)N1CCCC1 (stereo not given)	35	3	0.6	-5	17	1
COc1ccc(NC(=O)c2cc(F)cc(F)c2)cc1Cl	4	3	1	-10	-12	1
Fc1ccccc1N1CCN(CCCNc2ccc3nncn3n2)CC1	37	2	0.6	-8	-1	1
Cc1sc2nc(C3CCCCC3)nc(SCC(=O)N3CC(=O)Nc4ccccc43)c2c1C	40	86*	0.6	-9	8	0.1
SMILES	CYP2C19 inhib	CYP2C9 inh	CYP2C19 act	PLK1 kinase inh	PLK1 PBD inh	CYP2C9 act
CCOC(=O)C1CCCN(c2c(Nc3cccc(C)c3)c(=O)c2=O)C1 (stereo not given)	38	52*	0.6	61*	-5	0.5
COc1cccc(CN(C)CC(=O)NC(=O)NCc2ccco2)c1	58*	29	0.4	0	-19	0.7
Cc1ccc(-c2nc3sc4c(c3c(=O)n2N)CCCC4)cc1	23	58*	0.8	-23	-12	0.4
COc1ccc(CNC(=O)c2cnn3c(C(F)F)cc(C)nc23)cc1OC	57*	5	0.4	/	/	0.9
Cc1nn(C(=O)N2CCOCC2)c(C)c1CN1C(=O)c2ccccc2C1=O	/	/	/	-1	-34	/
CCC(NC(=S)NCc1ccccc1)C(=O)O (stereo not given)	54*	12	0.5	-2	15	0.9
O=C(CSc1nc2c(c(=O)n1-c1ccc(Cl)cc1)SCC2)NCc1ccco1	29	23	0.7	/	/	0.8
Cc1cc(C)n2c(SCc3ccc(Cl)cc3Cl)nnc2n1	70*	-56	0.3	-13	-14	1.6
CCC1=NN(C(=O)C(=O)NCCc2ccccc2)C(O)(C(F)(F)F)C1 (stereo not given)	7	16	0.9	-11	-12	0.8
COc1ccc(-c2cc(C(=O)N/N=C/c3sccc3C)c3ccccc3n2)c(OC)c1	65*	88*	0.3	-14	-1	0.1
CCCc1cc(=O)[nH]c(SCc2cc(C(=O)OC)c(C)o2)n1	77*	87*	0.2	2	-7	0.1
CC1=C(C)/C(=N\OS(=O)(=O)c2ccccc2)C=CC1=O	14	-6	0.9	11	-18	1.1
CC(=O)NC(c1ccco1)c1ccc2cccnc2c1O (stereo not given)	6	26	0.9	-9	-4	0.7
CC(=O)c1ccc(OC(C)C)c(CSc2nc(O)cc(=O)[nH]2)c1	-8	59*	1.1	-18	17	0.4
CCC(C)(C)n1nnnc1C(c1cc2cc(OC)c(OC)cc2[nH]c1=O)N1CCc2ccccc21 (stereo not given)	46	77*	0.5	-3	1	0.2
COc1ccsc1C(=O)N1CCN(Cc2ccc3c(c2)OCO3)CC1	85*	40	0.1	-4	1	0.6
CCCCOCCCn1cnc2c([nH]c3cc(OC)ccc32)c1=O	43	13	0.6	1	-4	0.9
Cc1onc(-c2ccccc2Cl)c1C(=O)NCC1CCCO1 (stereo not given)	39	10	0.6	5	-2	0.9
COc1cc(C(=O)Nc2cc(C)c(OCC(=O)N3CCOCC3)c(C)c2)cc(OC)c1OC	3	9	1	3	4	0.9
CC(=O)c1c(C)[nH]c(C(=O)CSc2nnc(-c3ccccc3)n2Cc2ccc3c(c2)OCO3)c1C	70*	18	0.3	-10	5	0.8
CC(O)c1c(OCc2ccccc2)ncnc1OCc1ccccc1 (stereo not given)	39	33	0.6	-9	22	0.7
COc1ccccc1N1CCN(S(=O)(=O)CC23CCC(CC2=O)C3(C)C)CC1 (stereo not given)	60*	-24	0.4	-4	-8	1.2
COCCn1c(=NC(=O)CSC(C)=O)sc2cc(OC)ccc21	8	44	0.9	/	/	0.6

Screens from PubChem BioAssay.
